PNC inhibitor: blocks assembly of the perinucleolar compartment; PC3M PTB-GFP, PNC prevalence imaging, 16 h; hits give low values; activity change (PNC), negative = inhibition, % at 10 µM; 140,000 compounds, 3.1% hits;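 active = readout at or below -70, meaning at least 70% loss of cells showing the perinucleolar compartment, a nuclear body marking cancer cells; inconclusive = readout between -30 and a set limit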;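 also: plate controls were DMSO wells for no effect and camptothecin positive control wells for full effect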
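PC3M cells stably expressing PTB-GFP, 750–1000 cells/well, treated 16 h at 37 °C with compound (23 nl of library stock), in duplicate. After paraformaldehyde fixation and Hoechst stain, imaged at 20x; PNC prevalence scored by image analysis.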
HPGD inh: blocks human HPGD enzyme activity; 150,000 compounds, 4.3% hits; purified HPGD, NADH fluorescence kinetic, PGE2 substrate; Potency, µM, for inactives: at the top dose activity change, negative = inhibition, most hits filed as inhibitors; also: potency is read from the fitted curve at half-maximal effect
Target sequence (P15428 whole entry, looked up): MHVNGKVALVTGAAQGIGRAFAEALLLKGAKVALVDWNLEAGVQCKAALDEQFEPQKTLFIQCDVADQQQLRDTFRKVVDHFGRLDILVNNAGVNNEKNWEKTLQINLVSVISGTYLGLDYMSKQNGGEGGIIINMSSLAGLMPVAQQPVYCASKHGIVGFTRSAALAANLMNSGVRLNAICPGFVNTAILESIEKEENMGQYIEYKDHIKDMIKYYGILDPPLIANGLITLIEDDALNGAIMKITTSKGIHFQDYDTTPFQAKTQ
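20 nM HPGD preincubated 15 min at room temperature with compound in 50 mM Tris-HCl pH 8, 0.01% Tween 20. Started with 1 mM NAD+ and 30 uM prostaglandin E2; NADH fluorescence (360/450 nm) read 5 times over 30-s intervals, last minus first.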
IMPase Li cell: IMPase inhibition in cells with lithium potentiation; CHO-M1 cells, IP1 TR-FRET (IP-One), carbachol + lithium; Potency, µM (highest dose often 59.4 µM), inactives show at the top dose activity, negative = IMPase inhibition, actives largely listed as inhibitors; 210,000 compounds, 0.35% hits; AID 1457; active = well fitted inhibition curve with a large enough effect; inconclusive = small, poorly fitted or top-dose-only effect; inactive = no such curve, though single readings can be large or run the other way;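 also: IP1 builds up when IMPase is blocked and the TR-FRET signal falls; potency is read from the fitted curve at half-maximal effect; plate controls were basal vehicle for no effect and high inhibitor control for full effect; nearly all actives have a fitted effect of over 50% in size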
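IP1 accumulation measured by competitive TR-FRET in lysed CHO-M1 cells after 30 min compound exposure at 37C, with a small lithium addition to potentiate weak responses. Hill-equation AC50 from ratio and donor-channel data.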
ALDH1A1 inh: ALDH1A1 (human) enzyme inhibition | Purified ALDH1A1, NADH fluorescence, propionaldehyde substrate | P00352 | Potency, µM (titrated, usually from 75.3 µM), inactives show top-dose activity, negative = inhibition, usual class: inhibitors | AID 1030 | 220,000 compounds, 7.3% hits;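 also: potency is read from the fitted curve at half-maximal effect; plate controls were no enzyme wells and a reference inhibitor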
IMPase inh: cell-permeable inhibitors of inositol monophosphatase (IMPase); 120,000 tested, under 10 active; inhibition (IP1 accumulation), % at 46.1 µM; P97697; CHO-M1 cells, IP1 accumulation, HTRF TR-FRET ratio; AID 901; active = well fitted curve in the direction sought with a large enough effect in the signal ratio, not every such curve was filed as active; inconclusive = small, poorly fitted or top-dose-only effect, or a change in a side signal; inactive = no such curve, though single readings can be large or run the other way; the % refers to the signal ratio;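 also: cells stimulated with carbachol in lithium chloride buffer; plate controls were DMSO basal wells for no effect and reference inhibitor wells for full effect; higher means more IMPase inhibition seen as more IP1 and lower FRET ratio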
Target sequence (P97697 whole entry, looked up): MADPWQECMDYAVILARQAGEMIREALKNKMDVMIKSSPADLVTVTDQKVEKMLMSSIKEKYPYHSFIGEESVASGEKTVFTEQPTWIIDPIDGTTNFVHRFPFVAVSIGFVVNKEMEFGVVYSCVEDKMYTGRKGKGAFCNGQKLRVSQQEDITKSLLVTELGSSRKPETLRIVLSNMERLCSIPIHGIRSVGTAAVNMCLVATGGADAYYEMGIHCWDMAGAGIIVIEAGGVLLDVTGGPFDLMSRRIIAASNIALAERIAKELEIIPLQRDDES
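CHO-M1 cells (CHO stably expressing M1 receptor), compound up to 46 uM final, stimulated with carbachol (50 uM as added) in buffer with 50mM LiCl, pH 7.4, 30 min at 37C. Cytosolic IP1 read by TR-FRET; AC50 from Hill fits.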
Starred values were filed as active, the others as inactive; ? = inconclusive; / = not tested or not shown; [ ] = another dose, or the depositor's remark. This is a sample that favours compounds with a hit; in the whole collection about 11% have one here. Unless noted, calls follow the shape of the dose curve; as a rule, active = well fitted inhibition curve with a large enough effect (not every such curve was filed as active); inconclusive = small, poorly fitted or top-dose-only effect, or another doubt; inactive = no such curve, though single readings can be large or run the other way. Unless noted, % is scaled to controls: 0 for no effect and ±100 for the full control effect.

SMILES	PNC inhibitor	HPGD inh	IMPase Li cell	ALDH1A1 inh	IMPase inh
Cc1ccc(N(CC(=O)NCc2cccs2)S(=O)(=O)c2cccs2)cc1	-83*	-12%	6%[38.3 µM]	?	6
Cn1c(SCc2nc3ccccc3c(=O)[nH]2)nc2ccccc21	/	/	4%	?	/
COCCCN=C1NN=C(c2cc(C)n(Cc3ccccc3Cl)c2C)CS1	/	/	32%	25µM*	/
N#Cc1c(/N=C/N2CCOCC2)sc2c1CCCCC2	?	-19%	-19%[38.3 µM]	14µM*	-4
C=CCn1c(CNc2ccc(C)cc2)nnc1SCC(=O)N/N=C/c1ccc(O)cc1	22	-15%	-5%[38.3 µM]	25µM*	4
CCOC(=O)c1c(NC(=O)CC2SC(N)=NC2=O)sc2c1CCCC2 (configuration not stated)	-23	-8%	0%[38.3 µM]	-9%	-4
CCOC(=O)c1ccc(NC(=O)CSc2nc(-c3cccs3)cc(C(F)(F)F)c2C#N)cc1	/	/	/	/	-3
O=C(O)c1cnc(-c2ccccc2)nc1Sc1ccccc1Cl	23	14µM*	-7%[38.3 µM]	3%	0
CCCCNC(=O)/C=C/c1ccc(OC)c(Br)c1	?	25µM*	7%	-1%	-3
Cc1ccc(S(=O)(=O)NC(CC(=O)NCc2ccco2)c2ccco2)cc1 (configuration not stated)	35	-13%	13%[38.3 µM]	25µM*	?
O=C(O)CCn1c(=O)c2ccccc2c2ccccc2c1=O	17	-9%	21%[38.3 µM]	9%	3
O=P1(O)Oc2c(c(-c3ccccc3)cc3ccc4ccccc4c23)-c2c(-c3ccccc3)cc3ccc4ccccc4c3c2O1	/	-23%	10%	-1%	/
O=[N+]([O-])/C(C(Cl)=C(Cl)Cl)=C(\Nc1ccc(F)cc1)n1cncn1	0	28µM*	3%[38.3 µM]	13µM*	15
COc1cccc(Cn2c(=O)cnc3cnc(OC)nc32)c1	/	/	-1%	-7%	/
O=C(CN1CCC(O)(c2ccccc2F)CC1)NCCc1c[nH]c2ccccc12	32	-17%	-1%[38.3 µM]	10%	-14
Cc1ccc(N/C=C2/Sc3ccccc3NC2=O)cc1	/	/	6%	22µM*	/
COc1ccc2c(c1)O[C@@H](c1ccc3c(c1)OCO3)[C@H](OC(=O)N[C@H]1CCCc3ccccc31)C2=O	/	4%	13%	-13%	/
O=C(N1CCCCCC1)n1c(Cc2ccccc2)nc2ccccc21	-119*	-16%	10%	-7%	2
CC1CCC(N2CCNCC2)CC1 (configuration not stated)	/	/	4%	-7%	/
Fc1ccc(Nc2nc(-c3ccncc3)cs2)cc1	/	/	-1%	12%	/
COc1ccc(OC)c(NC(=O)CSC2=C(C#N)C(c3ccco3)C3=C(CCCC3=O)N2)c1 (configuration not stated)	-30	-20%	17%[38.3 µM]	?	11
O=C(CN1CCN(c2ccc(O)cc2)CC1)NC(=O)NCc1ccco1	58	/	/	?	-5
CCN(CC)S(=O)(=O)c1ccc2oc(C(=O)N3CCc4ccccc4C3)c(C)c2c1	?	28µM*	13%	?	/
CCn1cc(C(=O)Nc2ccc(C(=O)N3CCCC3)cc2)c(=O)c2ccc(C)nc21	-6	4µM*	-14%[38.3 µM]	11%	-3
O=c1cc(N2CCc3ccccc3C2)[nH]c(=O)n1-c1ccccc1Cl	10	-15%	19%[38.3 µM]	6.3µM*	2
SMILES	PNC inhibitor	HPGD inh	IMPase Li cell	ALDH1A1 inh	IMPase inh
Cc1nc(Cl)sc1C(=O)Nc1cccc(Cl)c1C	-28	-7%	7%	-6%	/
O=C(c1cccc(F)c1)N1CCC[C@@]2(CCN(Cc3ccccc3)C2)C1	/	18µM*	7%	-7%	/
CN1C(=O)c2ccc(C(=O)NCc3ccccc3)cc2C1=O	-92*	-9%	51%[38.3 µM]	?	1[1.84 µM]
Cc1cc(N2CCN(Cc3cn(C)nc3-c3ccccc3F)CC2)cc(C)n1	/	/	3%	?	/
CN1C(=O)/C(=N/OC(=O)c2ccccc2)c2ccccc21	41	14µM*	9%[38.3 µM]	?	5
O=C(Nc1ccc(N2CCOCC2)c(Cl)c1)c1ccccc1F	1	16µM*	33%[38.3 µM]	?	10
Cc1cc(C(F)(F)F)n2nc(-c3ccc(Br)cc3)cc2n1	/	/	/	/	11
CCOC(=O)/C(=C\c1ccc(OC(F)F)cc1)C1=Nn2c(nnc2-c2ccc(Cl)cc2)SC1	?	14µM*	16%	14µM*	/
COc1ccccc1/C=C1/SC(=O)N(CCC(=O)Nc2ccc(S(=O)(=O)Nc3nccs3)cc2)C1=O	47	-17%	-2%	25µM*	/
O=C(CCCCCN1C(=O)c2cccc3cccc(c23)C1=O)NO	/	-26%	-2%	?	/
CC(C)C[C@@H](CC(=O)N[C@@H](CCC(=O)O)CC(=O)O)NC(=O)[C@@H]1CCCC[C@H]1NC(=O)C[C@@H](NC(=O)C[C@H](CO)NC(=O)[C@@H]1CNCC[C@H]1N)C(C)C	/	-7%	12%	0%	/
Cc1cc(C)n(-c2ccc(C(=O)OCC(=O)Nc3ccc(S(=O)(=O)N4CCOCC4)cc3)cc2)n1	-87*	-11%	-12%[38.3 µM]	11%	7
O=C1CC(=O)N(Cc2ccco2)C(=O)N1	11	-2%	-3%	-7%	6
CCn1c(SCC(=O)c2ccc(O)c(O)c2)nnc1-c1ccc(C)cc1	-19	-15%	-6%[38.3 µM]	0%	-16
Cc1cccc(NC(c2ccc(O)cc2)c2ccc3ccc(C)nc3c2O)n1 (configuration not stated)	-16	18µM*	45%[38.3 µM]	7.9µM*	2
CC1=CC(C)=Nc2ccccc2N1	2	-15%	-7%[38.3 µM]	?	0
CCOC(=O)c1ccc(Nc2cc(C)nc(C)c2C(=O)OCC)cc1	?	-5%	22%[38.3 µM]	2%	8
O=C(CCC(=O)c1ccc(F)cc1)OC1CCOC1=O (configuration not stated)	-9	-15%	-9%[38.3 µM]	3%	?
O=C(O)C1OC(Oc2cc3oc(-c4ccccc4)cc(=O)c3c(O)c2O)C(O)C(O)C1O (configuration not stated)	?	4.5µM*	?	?	/
C#CCSC1=C(C#N)C(c2cccs2)C(C(=O)OCC)=C(C)N1 (configuration not stated)	24	-23%	23%[38.3 µM]	25µM*	5
COc1ccc(C2c3c(oc4ccc(F)cc4c3=O)C(=O)N2Cc2ccc3c(c2)OCO3)cc1 (configuration not stated)	/	/	/	/	1
O=C(O)CCCCCNC(=O)/C=C/c1ccco1	/	/	12%	2%	/
Cc1ccc(S(=O)(=O)N(C(=O)c2ccncc2)c2ccc(OC(=O)c3ccncc3)cc2)c(C)c1	-14	28µM*	-2%	-1%	/
C=CCSc1nnc(NC(=O)c2cccc(S(=O)(=O)N(C)c3ccccc3)c2)s1	53	?	14%	?	/
CCC(CC)NC(=O)CO/N=C/c1ccccc1OC(F)F	-8	20µM*	-5%	2%	/
O=C(NCC1CCCO1)c1cccc(Br)c1 (configuration not stated)	-15	25µM*	14%[38.3 µM]	7%	12

Source: PubChem (National Center for Advancing Translational Sciences (NCATS))
